Screens deposited in PubChem BioAssay by several laboratories.
PrPC surface inh: reduces human prion protein on the cell surface; 0.43% of 370,000 active; inhibition, % at 13.8 µM; AID 720596; cell surface PrPC, TR-FRET read-out; P04156; in the data active = inhibition above about 24%
CCHFV vOTU inh: CCHFV vOTU protease inhibition. Pep-AMC fluorescence. inhibition, % at 11.5 µM. 0.55% of 370,000 active; in the data active = inhibition above about 30%
PriA SSB inh: blocks PriA binding to SSB C-terminal tail; AlphaScreen SSBct-PriA binding, biotinylated peptide; inhibition, % at 33 µM; 0.6% of 430,000 active; AID 1272365; in the data active = inhibition mostly above about 37%, no sharp cut-off; inactive = mostly below about 20%
TcdB GH inh: blocks C. difficile toxin B glycohydrolase activity; TcdB glycohydrolase enzymatic assay, plate reader; 0.24% of 350,000 active; P18177; inhibition, % at 9.99 µM; AID 652162; in the data active = inhibition above about 10%
Target sequence (P18177 whole entry, looked up): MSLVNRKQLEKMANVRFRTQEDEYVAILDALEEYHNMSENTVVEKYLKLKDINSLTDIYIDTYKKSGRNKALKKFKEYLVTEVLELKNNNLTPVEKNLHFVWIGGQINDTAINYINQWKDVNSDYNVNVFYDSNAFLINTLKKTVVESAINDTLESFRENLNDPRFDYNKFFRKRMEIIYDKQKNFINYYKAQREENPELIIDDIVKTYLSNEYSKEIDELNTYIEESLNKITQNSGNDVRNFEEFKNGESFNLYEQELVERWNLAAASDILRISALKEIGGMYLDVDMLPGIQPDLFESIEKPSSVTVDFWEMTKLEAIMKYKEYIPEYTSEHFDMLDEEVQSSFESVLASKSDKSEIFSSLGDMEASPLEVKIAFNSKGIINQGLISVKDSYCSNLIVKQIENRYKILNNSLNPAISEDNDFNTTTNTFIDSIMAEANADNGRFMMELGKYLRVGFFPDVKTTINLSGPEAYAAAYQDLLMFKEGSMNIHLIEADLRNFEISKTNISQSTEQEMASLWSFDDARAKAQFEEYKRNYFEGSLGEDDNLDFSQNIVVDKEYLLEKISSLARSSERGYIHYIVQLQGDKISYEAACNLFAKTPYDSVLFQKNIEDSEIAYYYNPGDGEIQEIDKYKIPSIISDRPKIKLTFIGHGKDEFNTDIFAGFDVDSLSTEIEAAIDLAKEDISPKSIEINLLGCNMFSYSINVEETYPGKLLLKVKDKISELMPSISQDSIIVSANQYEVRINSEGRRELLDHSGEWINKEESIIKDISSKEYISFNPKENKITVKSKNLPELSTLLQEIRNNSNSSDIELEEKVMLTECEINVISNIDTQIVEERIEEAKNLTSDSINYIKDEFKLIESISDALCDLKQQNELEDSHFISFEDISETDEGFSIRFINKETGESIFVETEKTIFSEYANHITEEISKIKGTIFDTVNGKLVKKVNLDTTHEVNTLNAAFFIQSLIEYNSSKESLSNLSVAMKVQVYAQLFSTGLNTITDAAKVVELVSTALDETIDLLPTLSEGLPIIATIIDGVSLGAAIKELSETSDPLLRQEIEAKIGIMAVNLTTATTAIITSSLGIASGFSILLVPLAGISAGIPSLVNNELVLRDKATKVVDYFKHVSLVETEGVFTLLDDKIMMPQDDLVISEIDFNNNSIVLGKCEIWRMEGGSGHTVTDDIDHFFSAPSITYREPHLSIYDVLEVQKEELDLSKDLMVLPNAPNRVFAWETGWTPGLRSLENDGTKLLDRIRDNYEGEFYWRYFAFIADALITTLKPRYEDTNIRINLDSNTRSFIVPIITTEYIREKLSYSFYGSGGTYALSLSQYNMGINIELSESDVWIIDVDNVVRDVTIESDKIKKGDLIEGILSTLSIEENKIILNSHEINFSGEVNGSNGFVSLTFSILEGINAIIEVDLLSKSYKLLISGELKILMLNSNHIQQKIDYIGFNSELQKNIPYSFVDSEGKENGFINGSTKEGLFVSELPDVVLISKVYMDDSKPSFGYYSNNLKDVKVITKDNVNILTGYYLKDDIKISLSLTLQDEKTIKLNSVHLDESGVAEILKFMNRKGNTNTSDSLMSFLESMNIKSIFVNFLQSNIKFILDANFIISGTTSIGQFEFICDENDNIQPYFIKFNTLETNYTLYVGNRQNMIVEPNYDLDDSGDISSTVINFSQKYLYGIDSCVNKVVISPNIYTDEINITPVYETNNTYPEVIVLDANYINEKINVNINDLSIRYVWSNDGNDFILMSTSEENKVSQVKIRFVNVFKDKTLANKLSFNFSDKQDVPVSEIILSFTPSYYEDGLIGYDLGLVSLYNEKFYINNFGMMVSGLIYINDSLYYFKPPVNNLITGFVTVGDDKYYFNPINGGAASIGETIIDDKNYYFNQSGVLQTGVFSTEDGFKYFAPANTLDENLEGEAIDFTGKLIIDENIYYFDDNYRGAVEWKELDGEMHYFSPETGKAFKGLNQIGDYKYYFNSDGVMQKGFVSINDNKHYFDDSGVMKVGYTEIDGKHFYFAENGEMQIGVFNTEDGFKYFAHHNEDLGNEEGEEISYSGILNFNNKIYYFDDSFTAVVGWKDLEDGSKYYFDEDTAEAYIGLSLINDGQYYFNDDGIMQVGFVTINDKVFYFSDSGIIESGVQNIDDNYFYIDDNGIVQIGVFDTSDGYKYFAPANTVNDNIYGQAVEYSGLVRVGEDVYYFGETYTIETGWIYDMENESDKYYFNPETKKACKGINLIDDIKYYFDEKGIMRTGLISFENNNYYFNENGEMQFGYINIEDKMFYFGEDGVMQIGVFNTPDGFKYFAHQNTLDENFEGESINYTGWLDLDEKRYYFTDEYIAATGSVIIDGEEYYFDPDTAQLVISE
BH1578 lux ind: quorum light induction in luxS cqsA deficient V. cholerae | V. cholerae BH1578 lux reporter, luminescence, 6 h | activation, % at 18.7 µM | 0.16% of 350,000 active | AID 588436; in the data active = activation mostly above about 9.7%, no sharp cut-off
VHR inh abs: inhibitors of human VHR1 phosphatase (DUSP3); P51452; recombinant VHR phosphatase, pNPP absorbance; inhibition, % at 13.3 µM; 0.52% of 290,000 active; AID 1654; in the data active = inhibition above about 50%
Hits are given with their value; 0 = inactive; - = not tested or not shown; ! = not confirmed by another sample. Hits are enriched below; roughly 1.5% of the tested compounds scored in any of these assays.

SMILES	PrPC surface inh	CCHFV vOTU inh	PriA SSB inh	TcdB GH inh	BH1578 lux ind	VHR inh abs
CC1CN(S(=O)(=O)c2ccc(C(=O)Nc3nnc(-c4cccc(S(C)(=O)=O)c4)o3)cc2)CC(C)O1 (stereo not drawn)	-	-	0	-	-	-
C[C@H](NC(=O)c1cc2c(cn1)[nH]c1ccccc12)C(=O)O	0	0	0	0	0	57.3
CCNC(=O)C[C@H]1CC[C@@H]2[C@@H](COc3ccc(NC(=O)c4cccc(OC)c4)cc3C(=O)N2C)O1	-	-	-	10.2	-	-
O=C(c1cccc(Oc2ccccn2)c1)N1CCc2ccccc21	-	-	0	-	-	-
CSc1ccc(C(=O)C2CCCN(C)C2)cc1 (stereo not drawn)	0	0	0	0	0	53.3
CCOc1ccccc1CNc1ccc(O)cc1	0	48	0	0	0	0
CS(=O)(=O)N(CC(=O)Nc1ccc(S(=O)(=O)N2CCOCC2)cc1)c1ccccc1Br	0	0	0	31.7	0	0
COc1ccc(CC2(C)OC(c3ccc([N+](=O)[O-])cc3)=NN2C(C)=O)cc1 (stereo not drawn)	0	0	44.8	0	0	0
CCOc1cc2c3c(c1)C1(OCCO1)C(=O)N3C(C)(C)CC2C (stereo not drawn)	0	0	0	-	0	0
Cc1ccc(S(=O)(=O)Oc2ccccc2/C=C2\SC(=O)NC2=O)cc1	0	0	-	10.6	0	0
CCOc1ccc(-c2csc(-c3nnn(-c4cccc(Cl)c4)c3C)n2)cc1	-	-	0	-	-	-
CCC(=O)Nc1ccc2c(c1)OC[C@H](C)N(C(=O)NC(C)C)C[C@@H](C)[C@@H](OC)CN(C)C2=O	-	-	-	11	-	-
Cn1cccc(C(=O)NCC2CCN(c3cnccn3)CC2)c1=O	-	-	0	-	-	-
CSc1ncccc1C(=O)NCC1CCCCC1	0	0	0	0	0	51
COc1cc(/C=N/Nc2ccccn2)ccc1O	0	0	-	16	0	0
C=C1Nc2ccccc2N(CC(=O)Nc2nc(-c3ccccn3)cs2)C1=O	-	-	0	-	-	-
Cc1cc(C)c2nc(C)cc(N/N=C/c3ccc(O)cc3)c2c1	0	0	-	16	0	0
Nc1c(N(CCC2=CCCCC2)C(=O)CCCOc2ccccc2)c(=O)[nH]c(=O)n1Cc1ccccc1	0	0	0	0	0	-
CN(C)S(=O)(=O)c1ccc2c3c(cccc13)C(=O)N2	-	-	0	-	-	-
CSc1ccc(-c2sc(Nc3cccc4ccccc34)n[n+]2-c2ccccc2)cc1	0	0	47	0	0	0
C=CCc1c(C)nc2c(-c3ccccc3)cnn2c1NCCc1ccc(OC)c(OC)c1	-	-	36.0	-	-	-
NC(=O)c1ccc(NC(=O)CCCn2nc(-c3cccs3)ccc2=O)cc1	-	-	0	-	-	-
CC(=O)N1c2ccc(S(=O)(=O)Nc3ccc4nc(C)n(-c5ccccc5)c(=O)c4c3)cc2CC1C (stereo not drawn)	-	-	0	-	-	-
COc1ccc(NC(=O)C2CC2)cc1-n1cnnn1	0	0	0	-	0	0
Cc1cccc(C)c1NC(=O)c1sccc1SCc1cccc(C(F)(F)F)c1	-	-	0	0	0	0
SMILES	PrPC surface inh	CCHFV vOTU inh	PriA SSB inh	TcdB GH inh	BH1578 lux ind	VHR inh abs
COc1ccc(CNC(=O)Cn2nc3c(c2NC(=O)c2cccc(C(F)(F)F)c2)CSC3)cc1	-	-	0	-	-	-
Cc1cc(C)n(CC(O)COc2ccccc2[N+](=O)[O-])n1 (stereo not drawn)	0	0	0	-	0	56
CCOC(=O)C(C)n1cnc2c(oc3ccccc32)c1=O (stereo not drawn)	0	0	0	-	0	51.0
O=C(Cn1nc2ncccn2c1=O)N1CCCCCC1	-	-	0	-	-	-
CCOC(=O)N1CCN(C(=O)c2ccc3nc(-c4ccccc4)c(-c4ccccc4)nc3c2)CC1	0	0	0	0	0	0
CCCC(=O)C1=C(O)C(C(=O)OC)C(C)(C)CC1=Nc1ccc(N)cc1 (stereo not drawn)	0	0	0	-	0	0
O=C(NCc1ccc(Cl)cc1)N1CCC(c2ccsc2)CC1	-	-	0	-	-	-
C=CCn1c(SCC(=O)N2CCOCC2)nc2sc(C)c(C)c2c1=O	0	0	0	0	0	51
COc1cccc(-c2nc(CS(=O)(=O)CC(=O)NCCCN3C(C)CCCC3C)c(C)o2)c1 (stereo not drawn)	0	0	0	0	0	56.8
Cc1cc(C)c(C(=O)N2CCCC(Nc3ccc(C)c(C)c3)C2)o1 (stereo not drawn)	0	0	0	0	0	52.7
CS(=O)(=O)N1CCCC(C(=O)Nc2nc(-c3ccc(Cl)cc3Cl)cs2)C1 (stereo not drawn)	-	-	0	-	-	-
NS(=O)(=O)c1ccc(Oc2ccc(S(N)(=O)=O)cc2)cc1	0	0	0	0	0	0
CCn1ccnc1CNCc1cn(-c2cc(C)ccc2C)nc1-c1ccccc1	0	0	87	0	0	0
Cc1ccccc1N1CCN(CC(=O)Nc2nc(C)c(C(=O)N(C)C)s2)CC1	0	0	0	0	0	0
Oc1cccc2ccc(Nc3ccccn3)nc12	0	0	103	-	0	0
COc1cc2cnc(-c3ccccc3)c(-c3cccc(C(F)(F)F)c3)c2cc1OC	0	0	45	0	0	-
O=C(Nc1nc(-c2ccccn2)cs1)C1CCCCN1S(=O)(=O)c1cccs1 (stereo not drawn)	-	-	104	-	-	-
CC(COc1ccccc1)N1CCC(CO)(Cc2ccccc2)CC1 (stereo not drawn)	0	0	0	0	0	58
O=C(C1CC1)N1CCN(c2ccc(O)cc2)CC1	0	0	0	0	0	56
CC(=O)c1cccc(NC(=O)N2CCCC2C(=O)Nc2ccc3c(c2)OCO3)c1 (stereo not drawn)	0	0	0	0	0	57.4
Oc1ccc(CCc2c(F)cccc2F)c2cccnc12	0	-	-	-	-	-
N#C/C(=C\c1ccco1)C(=O)NCC1CCCO1 (stereo not drawn)	0	35.6	0	0	0	0
O=S(=O)(/C=C/c1ccccc1)NCC(O)c1ccoc1 (stereo not drawn)	-	-	0	-	-	-
Cc1ccc(C(=O)C2CCN(CC(=O)NCc3ccc(F)cc3)CC2)cc1	0	0	0	0	0	53
COC(=O)c1ccc(NC(=O)CSc2ccc(-c3ccccn3)nn2)cc1	0	0	37!	0	0	0
SMILES	PrPC surface inh	CCHFV vOTU inh	PriA SSB inh	TcdB GH inh	BH1578 lux ind	VHR inh abs
Cc1noc(C)c1S(=O)(=O)N1CCC(S(=O)(=O)c2nncn2C)CC1	-	-	0	-	-	-
Cc1ccc(NC(=O)Cc2cc(=O)[nH]c(SCc3cccc(Cl)c3)n2)cc1C	-	-	0	-	-	-
COc1ccc(-c2coc3c(CN4CCOCC4)c(O)ccc3c2=O)cc1	0	0	0	0	12.7	0
COc1ccc(NC(=O)CSc2ncccn2)c(OC)c1	-	-	0	-	-	-
COC(=O)c1ccc2nc(N)sc2c1	-	-	53.0	-	-	-
CC(C)(Oc1ccc(Cl)cc1)C(=O)NCC[C@H](O)c1ccco1	-	-	0	-	-	-
CC(C)CC(NC(N)=O)C(=O)Nc1ccc(Cl)c(Cl)c1 (stereo not drawn)	0	0	0	0	0	51
COCCn1c(-c2ccc(Cl)cc2Cl)nc2oc3ccccc3c(=O)c2c1=O	-	-	0	-	-	-
